Test results as given in PubChem BioAssay (NCI).
About 83,000 compounds went through this panel and 20% of them were active in at least one assay; those are over-represented in the sample as a whole.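 The test compound was applied at a single concentration to cells in 96-well plates for 48 hours, and percent growth was recorded.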 Unmarked numbers belong to inactive results. Active and inactive are the calls of the source.

Test system: CAKI-1 renal
Assay: NCI-60 one-dose screen, 48 h (100 = growth as untreated, 0 = no growth, -100 = all killed)
Details: 10 µM unless noted
Method: Growth inhibition of the CAKI-1 human tumor cell line is measured as a screen for anti-cancer activity. Cells are grown in 96 well plates and exposed to the test compound for 48 hours. Compounds are tested at a single concentration, which is 10^-5 M for most compounds. The reported endpoint is percent growth (GI% or GIPRCNT), where numbers from 0 - 100% represent growth inhibition, and numbers from -100% - 0 represent cell death. For example, a value of 40 represents 60% growth inhibition. A value of 0 means no net growth occurred over the course of the experiment. A value of -40 indicates 40% of cells at the beginning of the experiment died by the end of the experiment. A value of -100 means all cells are dead at the end of the experiment.
NCI-60 Human Tumor Cell Lines Screen was performed using the standard one-dose NCI protocol, which is described in more detail at https://dtp.cancer.gov/discovery_development/nci-60/default.htm.
Compounds with GIPRCNT values below 10 were considered active. Activity score was based on GIPRCNT using the following formula: […]
Score is 0 for GIPRCNT values of 100 or above, 50 for GIPRCNT values of 0, and 100 for GIPRCNT values of -100.

Structure (SMILES)	growth
CN(C)c1ccc(-c2ccc(-c3ccc(C(=N)N)cn3)o2)cc1	-72.5% (active)
COc1cc(CNC(=O)CSc2nc3ccccc3c(=O)n2Cc2cc(OC)c(OC)c(OC)c2)cc(OC)c1OC	98.5%
O=[N+]([O-])c1c(S(=O)(=O)O)cc2cc(S(=O)(=O)O)ccc2c1[N+](=O)[O-]	93.8%
O=C(Nc1ccc(I)cc1)c1cccc([N+](=O)[O-])c1O	13.4%
Clc1ccc([I+]c2ccc(Cl)cc2Cl)c(Cl)c1	27%
COc1ccc(-n2cnc3c(sc4ncc(Cl)cc43)c2=O)cc1	86.6%
O=S(=O)(NCCNc1cc(-c2cn(-c3ccccc3)nc2-c2ccccc2)ccn1)c1cccc2ccccc12	49.8%
COc1ccc(NC(=O)CSc2nc3ccccc3c(=O)n2-c2ccccc2C(F)(F)F)c(OC)c1OC	98.4%
NCCSC(c1ccccc1)(c1ccccc1)c1ccccc1	15.9%
CCCCCc1c(C)[nH]c(/C=c2\[nH]/c(=C3/C=c4ccccc4=N3)cc2OC)c1C	-38.7% (active)
O=C1Nc2ccc(Br)cc2C1=N/C=c1\[nH]c(=O)/c(=C/c2ccc(Cl)cc2)s1	101%
CCNC(=O)C1CCCN1C(=O)C(CCCN=C(N)N)NC(=O)C(CC(C)C)NC(=O)C(CC(C)C)NC(=O)C(Cc1ccc(O)cc1)NC(=O)C(CO)NC(=O)C(Cc1c[nH]c2ccccc12)NC(=O)C(Cc1cnc[nH]1)NC(=O)C1CCC(=O)N1 (stereo not given)	84.9%
c1ccn2nnnc2c1	97.9%
COc1cc2nc(Cl)nc(NCCO)c2cc1OC	111%
Cc1ccc(S(=O)(=O)OC2COCOC2C(OS(=O)(=O)c2ccc(C)cc2)C2OCOCC2OS(=O)(=O)c2ccc(C)cc2)cc1 (stereo not given)	105%
COc1cccc(/C=C2\SC(N3CCN(c4ccccn4)CC3)=NC2=O)c1	104%
C=CCc1cc(Cl)cc2c(OC(C)=O)c(C(C)=O)c(-c3ccccc3)nc12	87.5%
CCCCCCCCCCCCCCCCC(Br)C(=O)O (stereo not given)	101%
Cc1c(C(=O)NCc2ccccc2)[n+](=O)c2cc(F)ccc2n1[O-]	79.7%
O=C1OC(c2ccccc2)=N/C1=C\c1ccc([N+](=O)[O-])cc1	91.5%

Structure (SMILES)	growth
CCN(Cc1ccc(CN(CC)C(=O)C(Cl)(Cl)Cl)cc1)C(=O)C(Cl)(Cl)Cl	72%
COc1cc(/C=C/C(=O)c2ccccc2O)ccc1OCCCOc1cc2c(cc1OC)C(=O)N1CCC[C@H]1C=N2	-35.3% (active)
COc1ccc(/C=C/c2cc(N3CCOCC3)c3cc(F)c(F)cc3n2)cc1OC	8.6% (active)
CC1CCN(C(=O)CSc2nc3sc4c(c3c(=O)[nH]2)CCCC4)CC1	96.4%
O=C(c1c[nH]c2ccccc12)C(Sc1nc2ccccc2c(=O)[nH]1)c1ccccc1 (stereo not given)	108%
CCCCCCCN(CCCCCCC)C(=N)c1ccc(OC)c2ccccc12	-12.2% (active)
O=C(O)C(Cc1ccccc1)N1C(=O)/C(=C/C(Cl)=C/c2ccc([N+](=O)[O-])cc2)SC1=S (stereo not given)	6.47% (active)
Cc1cc(C)c(S(=O)(=O)N2CCN(c3cc4c(cc3F)c(=O)c(C(=O)O)cn4C3CC3)CC2)c(C)c1	67.1%
Cc1ccc(S(=O)(=O)OCC(=O)Nc2ccc(C(=O)O)c(O)c2)cc1	102%
CCCOC(=O)C1(O)CCCC1	102%
COC1=CC(c2ccc[nH]2)=N/C1=C\c1[nH]c(C)c(CCCn2cc(CCCCCCCCC[C@@H]3Cc4cc(O)ccc4C4CC[C@]5(C)[C@@H](O)CC[C@H]5C43)nn2)c1C (stereo not given in full)	71%
Cc1ccc(-c2csc3nc(C)c(CCCl)c(=O)n23)cc1	88%
O=C1CCCCC=C1C[N+](=O)[O-]	76%
Cc1sc(N=Nc2ccc(N(C)C)cc2)[n+]([O-])c1C	110%
CCOC(=O)/C=C\C(=O)NC(N)=O	96%
O=c1cc(C2NCCc3c2[nH]c2ccccc32)c2c(ccc3ccccc32)o1 (stereo not given)	15.5%
O=C(Cc1n[nH]c(=O)c2ccccc12)OCc1c(Cl)cccc1Cl	107%
Cc1ccc(S(=O)(=O)NCCCNc2nccc(-c3c(-c4ccccc4)nc4sccn34)n2)cc1	47.3%
CCCCCC/C=C\CCCCCCCCOc1ccc(CCOP(=O)(O)OCC[N+](C)(C)C)cc1	36.9%
COc1ccc(/C=C(\C#N)c2ccc([N+](=O)[O-])cc2)c2ccccc12	64.3%
